BL2 CD40 inh = CD40 pathway inhibition in BL2 cells; BL2 NF-kB luciferase reporter, CD40L-induced, 4 h; inhibition, % at 10 µM; hit rate 0.94% among 83,000; AID 1053188;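 active = mean inhibition of at least 50% with a set share of replicates also reaching that level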;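 also: 0% = neutral control wells and 100% = IKK inhibitor VII at 50 µM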
Numbers without * were called inactive; [ ] = dose if it differs, or a comment. This excerpt belongs to a sample that is enriched for hits.

SMILES | BL2 CD40 inh
COC(=O)c1ccccc1-c1c2ccc(=N)cc-2oc2cc(N)ccc12 | 49.3*
CN(C)C(=O)c1ccc(-c2ccccc2[C@H]2[C@@H](C#N)N(C(=O)C3CCCCC3)[C@@H]2CO)cc1 | -25.0[25 µM]
CN1C(=O)c2cc(NC(=O)c3cccc(F)c3)ccc2OC[C@@H]2O[C@@H](CC(=O)NCc3ccccc3Cl)CC[C@@H]21 | 28.4[25 µM]
CC(C)OC(=O)N(C)C[C@H]1OCc2ccccc2-c2c(n(C)c3ccccc23)C(=O)N([C@H](C)CO)C[C@H]1C | 9.0
C[C@@H]1CN([C@H](C)CO)C(=O)c2c(c3ccccc3n2C)-c2ccccc2CO[C@@H]1CN(C)C(=O)Nc1cccc(Cl)c1Cl | 38.4[25 µM]
CC(=O)[C@H]1CCC2C3CC=C4C[C@@H](O)CC[C@]4(C)C3CC[C@@]21C (stereo not given in full) | 4.2
c1ccc2c(N3CCCC3)nc(-c3ccncc3)nc2c1 | 19.0
CCOC(=O)N1CCN(Cc2ccc(O)c3ncccc23)CC1 | 65.2*
C[C@@H]1C(=O)N[C@H](c2ccccc2)CC=CC[C@H](C)Oc2ccccc2C(=O)N1C (mixture of isomers) | 2.7[25 µM]
O=C(c1ccccc1)N1CCN(C2CCCCCC2)CC1 | -3.4
O=C1Nc2ccccc2OCc2cn(nn2)CC[C@H]1Cc1ccc(-c2ccccc2)cc1 | -11.4[25 µM]
N#C[C@H]1[C@@H](c2ccc(-c3cccc(F)c3)cc2)[C@H](CO)N1C(=O)NC1CCCC1 | -3.2[25 µM]
O=C(CN1C(=O)c2ccccc2S1(=O)=O)Nc1ncccn1 | 7.4
CN(C)C(=O)c1ccc(-c2ccc([C@@H]3[C@@H](CO)N4CCCCN(C(=O)C5CC5)C[C@H]34)cc2)cc1 | -1.6[25 µM]
CCCNC(=O)[C@@H]1[C@@H](CO)[C@@H]2Cn3c(ccc(-c4cccc(F)c4)c3=O)[C@H]1N2C(=O)CC | -9.3[25 µM]
CCCNC(=O)[C@H]1[C@H](CO)[C@H]2Cn3c(ccc(-c4ccc(OC)cc4)c3=O)[C@@H]1N2CC | 5.0[25 µM]
CN1[C@H](C(=O)NCc2ccncc2)[C@@H](CO)[C@@H]2Cn3c(ccc(-c4ccccc4F)c3=O)[C@@H]21 | -16.6[25 µM]
Cc1onc(-c2ccccc2Cl)c1-c1nc(-c2ccccn2)no1 | 5.6
FC(F)(F)c1cnc(-c2cnc3c(-c4ccc(Cl)cc4)cnn3c2)c(Cl)c1 | 0.3
CN(Cc1ccccc1)C(=O)COC(=O)c1cncc(Br)c1 | -3.7
O=C(NC1CCCC1)N[C@@H]1C=C[C@H](CC(=O)N2CCOCC2)O[C@@H]1CO | 1.7[25 µM]
CC(C)NC(=O)Nc1ccc2c(c1)CC(=O)N(C)C[C@@H](C)[C@@H](CN(C)C)O2 | -4.7
COc1ccc(CN2[C@H](CO)[C@@H]3c4ccccc4N(C(=O)c4ccccc4)C[C@@H]32)cc1 | 2.3
Nc1nc(N)c2cc(Sc3ccc(Cl)cc3)ccc2n1 | 0.4
O=C1CN(S(=O)(=O)c2cccc(F)c2)C[C@@H]2[C@@H](c3ccc(C4=CCCC4)cc3)[C@H](CO)N12 | -28.9[25 µM]
SMILES | BL2 CD40 inh
CC(=O)N1[C@H](CO)[C@@H](c2ccc(C3=CCCC3)cc2)[C@H]1CNC(=O)CN(C)C | 4.0
CCCNC(=O)N1C[C@H]2[C@@H](c3ccccc31)[C@H](CO)N2CC1CCCC1 | 0.1[25 µM]
COC(=O)[C@H]1[C@H](CO)[C@H]2Cn3c(ccc(C4=CCCC4)c3=O)[C@H]2N1C(=O)C1CCCC1 | 0.4
O=C(Cc1ccncc1)NCC[C@H]1CC[C@H](NS(=O)(=O)c2ccccc2Cl)[C@@H](CO)O1 | -5.2[25 µM]
C[C@@H]1CN([C@@H](C)CO)C(=O)c2c(c3ccccc3n2C)-c2ccccc2CO[C@H]1CN(C)C(=O)c1cc(Cl)cc(Cl)c1 | 28.6[25 µM]
COc1ccc(C#Cc2ccc([C@H]3[C@H]4CN(C(=O)c5ccncc5)CCCCN4[C@H]3CO)cc2)cc1 | 52.5*[25 µM]
O=C(C[C@H]1C=C[C@H](NC(=O)C2CCC2)[C@@H](CO)O1)NC1CCCCC1 | -1.1[25 µM]
O=C(NCCc1ccccc1)c1cccc(N2CCCC2=O)c1 | 71.0*
Cc1ccc(S(=O)(=O)CS(=O)(=O)c2ccc(C)cc2)cc1 | 1.6
CCS(=O)(=O)Nc1ccc2c(c1)C(=O)N(C)[C@H]1CC[C@@H](CC(=O)NCc3ccccc3F)O[C@@H]1CO2 | 0.0[25 µM]
COc1ccccc1NC(=O)N[C@@H]1CC[C@H](CCNS(=O)(=O)c2ccc(Cl)cc2)O[C@@H]1CO | 8.9[25 µM]
N#C[C@@H]1[C@@H](c2ccccc2-c2ccccc2)[C@@H](CO)N1C(=O)NC1CCCCC1 | 13.9
CCCCCCCCN1C(=O)C(C(C)=O)=C(C)C1(C)O (stereo not given) | 4.9[25 µM]
CC(C)[C@H]1C(=O)N[C@@H](c2cccc(Cl)c2)CC=CC[C@H](C)Oc2ccccc2C(=O)N1C (mixture of isomers) | 34.5[25 µM]
CCCC(=O)Nc1ccc(Br)c(Cl)c1 | 8.7
Cc1ccc(S(=O)(=O)NC(C(=O)Oc2cc3oc(=O)cc(C)c3cc2Cl)C(C)C)cc1 (stereo not given) | 29.2*
O=C(c1ccc2c(c1)OCO2)N1C[C@@H]2[C@H](c3ccccc31)[C@@H](CO)N2Cc1ccc2c(c1)OCO2 | 5.1
Cc1ccc(S(=O)(=O)N(C)C[C@H]2OCc3ccccc3-c3ccccc3C(=O)N([C@H](C)CO)C[C@@H]2C)cc1 | 13.8
N#CCSc1nc2ccccc2o1 | 10.7
O=C(/C=C/c1ccc([N+](=O)[O-])cc1)Nc1ncc([N+](=O)[O-])s1 | 91.9*
CCCNC(=O)N1C[C@H](O)COC[C@H]2O[C@@H](CC(=O)OC)CC[C@@H]21 | -9.1[25 µM]
COc1ccc(NC(=O)N2CCC3(CC2)CN(C(=O)C2CCC2)[C@H](CO)c2c3c3ccc(OC)cc3n2C)cc1 | 7.3[25 µM]
Cc1cc(C(N)=O)c2ccccc2n1 | 5.4
Cc1cc(OCC(=O)OCC(=O)NCc2ccco2)ccc1Cl | 30.7*
CC(C)NC(=O)Nc1cccc2c1O[C@H](CN(C)S(C)(=O)=O)[C@@H](C)CN(C)C2=O | 8.0
SMILES | BL2 CD40 inh
Cc1ccc(S(=O)(=O)NCC(=O)OCc2cc(=O)oc3cc(C)ccc23)cc1 | -6.1
O=C(C[C@@H]1CC[C@H]2NC[C@H](O)COC[C@@H]2O1)Nc1ccc(-c2ccccc2)cc1 | -6.0[25 µM]
CCCOC(=O)c1ccc(O)c(OC)c1 | 14.6
C[C@@H]1CN([C@@H](C)CO)C(=O)Cc2cc(NC(=O)Nc3ccc(C(F)(F)F)cc3)ccc2O[C@H]1CN(C)Cc1ccccc1 | -3.7
COC(=O)c1ccc(CSc2nnc3c(Cl)cc(Cl)cn23)o1 | 67.1*
c1ccn2cc(-c3ccc4c(c3)OCCO4)nc2c1 | 66.8*
O=C(NC1CCC1)[C@@H]1[C@@H](CO)[C@@H]2Cn3c(ccc(-c4ccccc4F)c3=O)[C@@H]2N1Cc1cocn1 | -17.7[25 µM]
CC(C)(C)n1ncc2c(=O)n(CC(=O)OCc3ccccc3)cnc21 | 98.3*
NC(=O)c1ccccc1NS(=O)(=O)c1ccc(S(=O)(=O)N2CCCC2)cc1 | 4.5
CCc1nc(SCc2ccc(C(=O)OC)o2)n[nH]1 | 0.0
N#Cc1cccc(-c2ccc(C3[C@@H]4CN(S(=O)(=O)c5ccccc5)C[C@H]3N4)cc2)c1 (stereo not given in full) | -5.2
C[n+]1c(-c2ccccc2)cc2c(=Cc3ccc([N+](=O)[O-])cc3)c3ccccc3n21 | 110.0*
CO[C@H]1CN(C)C(=O)c2cc(NS(C)(=O)=O)ccc2OC[C@@H](C)N(C(=O)C2CCOCC2)C[C@H]1C | -19.1[25 µM]

Source: PubChem (Broad Institute)
